aSyn UTR act – Activators working through SNCA 5'UTR binding (MLPCN). AID 1814. 300,000 tested, 7.1% active. alpha-synuclein 5'UTR reporter, activators screen. activity score, % (tested at 7.5 µM), hits read low; in the data active = activity score below about -60%
Active calls of the source: *. Not all results are given here.

SMILES | aSyn UTR act
O=C(CNc1ccccc1)Nc1ccc(F)cc1 | -118*
O=C1NC(=Nc2ccc(O)cc2)S/C1=C/c1ccco1 | -88*
CC1CCN(c2ccc(-c3ccc(NC(=O)C(F)(F)F)cc3)nn2)CC1 | 71
O=C(Oc1ccc(-c2cnc3ccccc3n2)cc1)c1cc([N+](=O)[O-])ccc1Cl | -176*
O=C(N/N=C1\CCCc2ccccc21)c1cccc(Br)c1 | -93*
CC(C)c1nc2oc3ccccc3c(=O)c2c(=O)n1-c1ccccc1 | -325*
COc1ccc(C(=O)O/N=C(\N)c2ccc(OC)c(OC)c2)c(OC)c1 | -96*
Cc1cc(NC(=O)CCl)n(-c2nc3ccccc3s2)n1 | -77*
Nc1ccc(C(=O)c2ccc3c(c2)OCCO3)cc1N | -166*
O=C(NCCS(=O)(=O)N1CCN(c2ccc(F)cc2)CC1)c1ccc(Br)o1 | 127
O=C(NCC(O)c1ccccc1)c1cccs1 (configuration not stated) | -136*
O=[N+]([O-])c1ccc2nc(-c3ccc(Cl)cc3)[nH]c2c1 | -221*
CC(=O)c1csc(COc2ccccc2)n1 | -109*
CC(=O)OCC(=O)N1N=C(c2ccc3ccccc3c2)CC1c1ccccc1 (configuration not stated) | -106*
Brc1c(-c2ccccc2)nc2n1Cc1ccccc1-2 | -146*
O=C(Nc1ncc(Cc2cccc(Cl)c2)s1)c1cccs1 | -192*
N=C1C(c2nc3ccccc3s2)=C(O)CN1Cc1ccccc1 | -342*
O=C(CNC(=O)c1cccs1)c1ccc(Br)cc1 | -176*
Cc1cc(C(=O)N/N=C/c2cccc(Cl)c2Cl)no1 | -108*
O=c1c(O)c(-c2ccc(O)cc2)oc2cc(O)cc(O)c12 | -100*
CCC(=O)Nc1ccc2nc(C3CC3)n(Cc3ccccc3)c(=O)c2c1 | -201*
COC(=O)CN1C(=O)S/C(=C/c2ccc(N3CCCCC3)o2)C1=O | -89*
Cc1cccc(NC(=O)c2cc3cc([N+](=O)[O-])ccc3s2)n1 | -85*
COc1ccccc1C(NC(C)=O)c1cc(Cl)c2cccnc2c1O (configuration not stated) | 67
Clc1cc(Cl)c2nc(N3CCCC3)sc2c1 | -103*
SMILES | aSyn UTR act
O=C(Nc1ccc2c(c1)OCO2)c1cnccn1 | -106*
Cc1nn(Cc2cccc(F)c2)c(C)c1NC(=O)c1ccc(COc2ccccc2Cl)cc1 | 69
CCOc1ccc(/C=N/NC(=O)c2ccoc2C)cc1OC | -110*
NC(=O)c1c(NC(=O)c2ccc([N+](=O)[O-])o2)sc2c1CCCC2 | 95
NC(=O)c1ccccc1NC(=O)/C=C/c1ccc(Cl)cc1 | -110*
Cn1c(NC(=S)Nc2ccccc2)nc2ccccc21 | -99*
OCCOCCNc1ncnc2c1cnn2-c1ccc(Cl)cc1 | -93*
Cc1ccc(C(=O)O/N=C(\N)c2cccc([N+](=O)[O-])c2)cc1 | -218*
COC(=O)N1N=C(c2ccc(Br)cc2)CC1(O)C(F)(F)F (configuration not stated) | -126*
Cc1ccc2nsnc2c1NC(=O)c1ccc([N+](=O)[O-])o1 | -173*
COc1ccc(C(=O)/C=C/c2cn(CC(O)CN3CCN(C)CC3)c3ccccc23)cc1OC (configuration not stated) | -62*
COc1cccc(/C=N/NC(=O)NC2CCCCC2)c1O | -97*
CCOc1ccc(/C=C2\CCC(C3CCCC3)C2=O)cc1 (configuration not stated) | -229*
Cc1cc(/C=c2\sc3nc4ccccc4n3c2=O)c(C)n1-c1ccc(C(=O)O)cc1 | -62*
CCCCN(CC)C(=O)c1cc2cc3ccc(Cl)cc3nc2o1 | -87*
O=C(Cn1cnc2ccccc2c1=O)c1ccc(OC(F)F)cc1 | -73*
CCOc1ccc(NC(=O)c2oc3ccccc3c2NC(=O)CC)cc1 | -123*
O=C(Nc1ccc2oc(-c3ccccc3)nc2c1)c1ccc2c(c1)OCCO2 | -66*
Nc1c(C(=O)N/N=C/c2cccnc2)cnn1-c1ccccc1 | -67*
Cc1ccc(Oc2ccc(Cl)cc2N)cc1 | -85*
COCC1CCCN(C(=O)c2cc(COc3cncc(Cl)c3)on2)C1 (configuration not stated) | -137*
c1cnc2ccc(-c3ccc4ncccc4c3)cc2c1 | -84*
Cc1ccc(NC(=O)C(=O)c2ccc(C)cc2)cc1 | -208*
O=C1C(Cl)=C(Nc2ccccc2O)C(=O)N1c1ccccc1 | -94*
Cn1c(SCc2c(Cl)cccc2Cl)nnc1-c1cccs1 | -62*
SMILES | aSyn UTR act
O=C(Cn1cc(SCc2ccccc2Cl)c2ccccc21)N1CCOCC1 | -163*
CCn1c2ccccc2c2nnc(SCC(=O)Nc3ccc4c(c3)OCO4)nc21 | -96*
Cn1c(/C=C/c2ccc([N+](=O)[O-])o2)nc2ccccc2c1=O | 98
CCN1CCN(Cc2ccc(NC(=O)c3ccc(C)c(NC(=O)c4ccno4)c3)cc2C(F)(F)F)CC1 | 67
FC(F)(F)c1cccc(-c2nc(-c3ccncc3)no2)c1 | -191*
NC(=O)c1ccc(NC(=O)c2ccc3c(c2)OCO3)cc1 | -139*
Cc1ccc(NC(=O)N2CCc3ccccc3C2)cc1 | -212*
CS/C(N)=N/N=C/c1ccc([N+](=O)[O-])cc1 | -133*
CN(C)c1ccc(CNc2nc3ccccc3s2)cc1 | 80
Clc1ccc(OCc2nc(-c3ccncc3)no2)c(Cl)c1 | -132*
CC(=O)Nc1ccc(NC(=O)COc2ccc(Cl)cc2Cl)cc1 | -117*
COCC(C)NC(=O)CCc1nnc(C2(c3ccc(Cl)cc3)CCC2)o1 (configuration not stated) | -81*
Nc1sc(-c2ccccc2)n[n+]1Cc1cccc2cccnc12 | 53
O=C(Nc1ccn(-c2ccccc2)n1)c1ccccc1Br | -161*
Nc1c(C(=O)Nc2ccc3c(c2)OCCO3)nnn1Cc1ccc(Br)cc1 | -220*
Cc1ccc(O)c(N=NC2=C(O)CC(C)(C)CC2=O)c1 | 65
Cc1ccc(NC(=S)Nc2ccc(Br)cc2)cc1 | -86*
O=C(Nc1ccc2c(c1)OCO2)N1CCN(c2ccccc2)CC1 | -195*
Clc1ccc(COc2ccccc2-c2ccnc3ncnn23)cc1 | -75*
Nc1cc(C(F)(F)F)ccc1C(=O)O | -62*
COc1ccc(-c2noc(-c3cccc(Cl)c3)n2)cc1OC | -184*
CCCc1cc(=O)n2[nH]c(-c3ccc(C)cc3)cc2n1 | -129*
Cc1ccc(Nc2ncnc3ccccc23)cc1 | -114*
O=C(/C=C/c1cccs1)Nc1ccc(N2CCOCC2)c(S(=O)(=O)Nc2ccccc2Cl)c1 | -139*
O=c1[nH]c(Cc2cccs2)nc2scc(-c3ccc(Cl)cc3)c12 | -77*
SMILES | aSyn UTR act
c1ccc2c(SCc3cn4ccccc4n3)nncc2c1 | -70*
O=C1C2C3C=CC(C3)C2C(=O)N1c1ccc(-c2nc3ccccc3o2)cc1 (configuration not stated) | -152*
C#CCn1c(=NC(=O)c2ccc(Cl)s2)sc2cccc(OC)c21 | -79*
COc1cc(/C=C2\COC/C(=C\c3cc(OC)c(OC)c(OC)c3)C2=O)cc(OC)c1OC | 103
CCN1CCN(c2nc(Nc3cccc(OC)c3)nc(N)c2[N+](=O)[O-])CC1 | -86*
Cc1ccn2cc(-c3cccc(NC(=O)c4cccs4)c3)nc2c1 | -85*
CCOC(=O)c1ccc2[nH]c3c(c2c1)CCCCC3=O | -102*
CN(c1cccc(NC(=O)Nc2cccc(Cl)c2)c1)S(C)(=O)=O | -92*
O=C(/C=C/c1c(F)cccc1Cl)c1ccc(O)cc1 | -115*

Source: PubChem BioAssay (Broad Institute)
